Compound activity: PubChem BioAssay, National Center for Advancing Translational Sciences (NCATS)
Gal4-VP16 FLuc: Gal4-VP16 reporter inhibition counter-screen. Drosophila S2 Gal4-VP16 UAS-luciferase, luminescence, 20 h. Potency, µM (series often up to 53.6 µM), for inactives: at the highest dose activity, negative = inhibition, usual class: inhibitors. 310,000 tested, 3.5% active;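 also: Gal4-VP16 expression switched on by copper sulfate through the metallothionein promoter; nearly all actives have a fitted effect of over 50% in size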
TDP1 cell noCPT: qHTS for Inhibitors of human tyrosyl-DNA phosphodiesterase 1 (TDP1): qHTS in cells in absence of CPT | Potency, µM (highest dose often 46.2 µM), without a hit: at the highest dose activity change, negative = growth inhibition, hits mostly inhibitors | DT40 Tdp1-/- hTDP1 cells, no CPT, ATP luminescence, 48 h | 420,000 tested, 15% active | AID 686978, 2013; also: nearly all actives have a fitted effect of over 55% in size
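Compound effects on proliferation are scored in DT40 Tdp1-/-;hTDP1 cells in the absence of CPT. ATP levels (CellTiter-Glo luminescence) are recorded after a ≥48 hr, 37 °C incubation.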
ELG1 DNA repair: inhibitors of ELG1-dependent DNA repair in HEK293T cells; HEK293T ELG1-luciferase reporter, luminescence, 16 h; DNA damage induced by 5-fluorouridine; AID 504467; Potency, µM (doses to about 46.1 µM), inactives show top-dose activity change, negative = inhibition, usual class: inhibitors; 330,000 tested, 2.3% active; also: nearly all actives have a fitted effect of over 55% in size
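Step one: seed 2,000 cells per well. Step two: pin-transfer compound or DMSO alongside 5-fluorouridine. Step three: incubate 16 hr, 37 °C, 5% CO2. Step four: add ONE-Glo, wait 30 min, read luminescence.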
TDP1 cell CPT: growth inhibition of DT40 Tdp1-/-;hTDP1 cells with camptothecin (screen for TDP1 inhibitors). Potency, µM (doses to about 46.2 µM), for the others: at the top dose activity change, negative = growth inhibition, usual class: inhibitors. 420,000 tested, 12% active. AID 686979. chicken DT40 Tdp1-/-;hTDP1 cells + 20 nM CPT, ATP luminescence, 48 h; also: nearly all actives have a fitted effect of over 55% in size
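Chicken DT40 Tdp1-/- cells complemented with human TDP1, 400 cells/well, exposed to compounds plus 20 nM camptothecin for at least 48 h at 37 C; viability read as ATP content by CellTiter-Glo luminescence.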
ALOX12 inh: blocks human arachidonate 12S-lipoxygenase; P18054; purified 12hLO, xylenol orange hydroperoxide absorbance; Potency, µM (series often up to 108 µM), for the others: at the top dose activity change, negative = inhibition, usual class: inhibitors; 580,000 tested, 1.1% active; AID 1671190
Target sequence (P18054 whole entry, looked up): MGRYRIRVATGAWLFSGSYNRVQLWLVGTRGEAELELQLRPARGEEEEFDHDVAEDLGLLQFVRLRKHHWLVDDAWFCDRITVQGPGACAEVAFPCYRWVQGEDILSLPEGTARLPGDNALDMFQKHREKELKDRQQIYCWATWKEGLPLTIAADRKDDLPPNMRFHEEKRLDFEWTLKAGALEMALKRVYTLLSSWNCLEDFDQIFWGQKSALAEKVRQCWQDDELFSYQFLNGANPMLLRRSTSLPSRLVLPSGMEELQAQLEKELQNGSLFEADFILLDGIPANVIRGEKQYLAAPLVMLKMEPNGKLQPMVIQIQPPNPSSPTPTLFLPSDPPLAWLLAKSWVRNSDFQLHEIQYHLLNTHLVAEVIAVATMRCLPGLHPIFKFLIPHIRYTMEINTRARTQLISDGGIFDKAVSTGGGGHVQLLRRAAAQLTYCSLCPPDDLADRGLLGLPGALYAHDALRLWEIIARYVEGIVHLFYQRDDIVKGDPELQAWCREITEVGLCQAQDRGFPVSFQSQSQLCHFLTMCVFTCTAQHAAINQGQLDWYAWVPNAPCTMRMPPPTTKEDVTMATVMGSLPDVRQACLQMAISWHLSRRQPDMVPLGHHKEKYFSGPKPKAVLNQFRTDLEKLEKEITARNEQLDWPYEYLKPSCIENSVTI
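Purified human 12hLO (150 nM final) in 25 mM Hepes, 0.01% Triton X-100, pH 7.0 was preincubated 15 min at room temperature with compound. Then 40 uM arachidonic acid was added, 30 min. Hydroperoxide was read by Fe-XO absorbance ratio 573/405 nm.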
RORgamma inh: inhibitors of mouse ROR gamma transcriptional activity; P51450; Drosophila S2 Gal4-RORgamma UAS-luciferase reporter, 20 h; Potency, µM (doses to about 53.6 µM), for the others: at the highest dose activity change, negative = inhibition, usual class: inhibitors; 310,000 tested, 5.4% active; AID 2551; also: nearly all actives have a fitted effect of over 60% in size
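Drosophila S2 cells stably expressing Gal4-DBD/mouse RORγ fusion under metallothionein promoter plus UAS-luciferase; compound 1 h, then 700 uM CuSO4 induction for 20 h at ambient temperature; inhibition read as reduced luminescence.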
An asterisk follows results filed as active; [ ] = remark or other dose. Only some compounds are listed: those with a hit (about 15% of all), similar ones and a draw of the others. Calls follow the shape of the dose curve; as a rule, active = well fitted curve in the direction sought with a large enough effect; inconclusive = small, poorly fitted or top-dose-only effect, or another doubt; inactive = no such curve, though single readings can be large; an effect the other way counts as inactive or inconclusive. % is scaled to controls: 0 for no effect and ±100 for the full control effect; potency is read from the fitted curve at half-maximal effect.

`CC(C)Oc1ccc(CNC(=O)C2CCN(c3nc4ccccc4nc3C(F)(F)F)CC2)cc1` gave TDP1 cell noCPT 5.8µM*, TDP1 cell CPT 4.11µM* and ALOX12 inh -9.6%.
`Cc1oc(-c2ccccc2Cl)nc1CS(=O)(=O)CC(=O)NC(C)c1ccccc1` (configuration not stated) gave Gal4-VP16 FLuc -6.5%, TDP1 cell noCPT 23.1µM*, ELG1 DNA repair -10.3%, TDP1 cell CPT inconclusive, ALOX12 inh 0.4% and RORgamma inh 9.0%.
Cc1ccccc1CN1CCN(C(=O)c2cc(-c3ccncc3)nc3ccccc23)CC1 was read as Gal4-VP16 FLuc 5.4%, TDP1 cell noCPT 11.6µM*, ELG1 DNA repair 8.5%, TDP1 cell CPT 20.6µM*, ALOX12 inh -9.6% and RORgamma inh -17.2%.
For CCn1c(SCC(O)c2ccccc2)nnc1-c1ccccc1 (configuration not stated) the results were Gal4-VP16 FLuc 21.2%, TDP1 cell noCPT 1.7%, ELG1 DNA repair inconclusive, TDP1 cell CPT -1.7%, ALOX12 inh 17.3% and RORgamma inh 23.2%.
C1CNC(c2nc(C3CCOCC3)no2)C1 (configuration not stated) was read as ALOX12 inh 12.9%.
Screening Cc1ccc(OCCC(=O)Nc2cc(S(=O)(=O)N3CCOCC3)ccc2N2CCCC2)cc1 returned TDP1 cell noCPT 14.6µM*, TDP1 cell CPT inconclusive and ALOX12 inh 22.5%.
`CC1(C)CC(=O)c2cc(-c3nc(-c4ccc(F)cc4)cs3)c(=O)[nH]c2C1` gave TDP1 cell noCPT -24.5%, TDP1 cell CPT -19.1% and ALOX12 inh 50.1µM*.
CCN(CC)C(=O)C1CCN(c2nnc(C)c3c(C)n(-c4ccc(Cl)cc4)nc23)CC1 was read as TDP1 cell noCPT 4.0%, TDP1 cell CPT -5.4% and ALOX12 inh 5.5%.
For C=CCOc1ccc(C(=O)Nc2ccccc2-c2ccccc2)cc1 the results were ALOX12 inh 7.0%.
`O=C(CN1CCCCC1c1nc2ccccc2s1)NC(=O)Nc1ccc2c(c1)OCO2` (configuration not stated) gave ALOX12 inh -4.6%.
For CC(C)Cn1c(N)c(C(=O)CSc2nc3ncc(Cl)cc3[nH]2)c(=O)n(C)c1=O the results were TDP1 cell noCPT 16.4µM*, ELG1 DNA repair inconclusive, TDP1 cell CPT inconclusive and ALOX12 inh inconclusive.
`CCOC(=O)C1=C(CSc2nc(-c3ccncc3)ccc2C#N)OC(N)=C(C#N)C1c1ccc(OC)cc1` (configuration not stated) gave Gal4-VP16 FLuc inconclusive, TDP1 cell noCPT 16.4µM*, ELG1 DNA repair 11.8%, TDP1 cell CPT inconclusive, ALOX12 inh 0.0% and RORgamma inh 30.5%.
Screening Cc1ccc(CNC(=O)N2CCCCCCNC(=O)[C@@H]3CCC[C@@H]32)cc1 returned ALOX12 inh -1.2%.
Screening Cc1cccc(CN2CCC3(CC2)Cc2ccccc2CNC3=O)n1 returned ALOX12 inh 45.8%.
For CN(Cc1ccoc1)C(=O)Cn1ccc2ncccc2c1=O the results were ALOX12 inh 60.5%.
CC(O)CNCc1ccc(-c2ccccc2)cc1 (configuration not stated) was read as Gal4-VP16 FLuc -3.9%, TDP1 cell noCPT -21.0%, ELG1 DNA repair 5.2%, TDP1 cell CPT -13.8%, ALOX12 inh 20.3% and RORgamma inh -16.1%.
`CC(C)c1cnc(C2CCCN(C(=O)OC(C)(C)C)C2)[nH]1` (configuration not stated) gave ALOX12 inh 7.8%[12.5 µM].
Screening Cc1c(Cl)cccc1NC(=S)N(Cc1cccnc1)Cc1ccccc1Cl returned Gal4-VP16 FLuc inconclusive, TDP1 cell noCPT inconclusive, ELG1 DNA repair -17.6%, TDP1 cell CPT -3.5%, ALOX12 inh -3.6% and RORgamma inh 11.2µM*.
C=CCOc1cccc(NC(=O)C(C)(C)C)c1 was read as ALOX12 inh -1.5%.
O=C(c1ccccc1)N(Cc1cccc2[nH]ccc12)C1CC1 was read as ALOX12 inh -12.3%.
CC(C)(C)c1ccc(Cn2nnc3c(=O)[nH]c(C4CCCN(C(=O)Cc5cccs5)C4)nc32)cc1 (configuration not stated) was read as Gal4-VP16 FLuc -24.2%, TDP1 cell noCPT inconclusive, ELG1 DNA repair -26.5%, TDP1 cell CPT 23.1µM*, ALOX12 inh -28.8% and RORgamma inh inconclusive.
Screening O=C(Nc1ccc(N2CCN(C(=O)c3ccccc3)CC2)cc1)c1ccc2c(c1)OCO2 returned Gal4-VP16 FLuc 2.7%, TDP1 cell noCPT 18.4µM*, ELG1 DNA repair inconclusive, TDP1 cell CPT 14.6µM*, ALOX12 inh -5.8% and RORgamma inh 27.5%.
For CC1=C(C)C(=O)C(C(CCCCCC(=O)O)c2ccccc2)=C(C)C1=O (configuration not stated) the results were Gal4-VP16 FLuc -0.7%, TDP1 cell noCPT inconclusive, TDP1 cell CPT 16.8µM*, ALOX12 inh -14.6%[57.4 µM] and RORgamma inh -3.5%.
Screening CCC(C)NC(=O)NC1CCN(c2nc3ccccc3n(C)c2=O)CC1 (configuration not stated) returned ALOX12 inh -13.8%.
COc1cc(OCC(=O)NC(C)C)cc2c1C(=O)O[C@@H](C)CCCC(=O)CCCCC2 was read as Gal4-VP16 FLuc -9.5%, TDP1 cell noCPT 20.6µM*, ELG1 DNA repair -8.3%, TDP1 cell CPT inconclusive, ALOX12 inh 0.0% and RORgamma inh -3.0%.
`O=C1NC[C@H](c2ccccc2)OC(=O)[C@@H](Cc2ccc(F)cc2)CC/C=C/C[C@@H]1CC(=O)N(CCO)Cc1ccccc1` gave TDP1 cell noCPT 23.1µM*, ELG1 DNA repair 23.1µM*, TDP1 cell CPT inconclusive and ALOX12 inh -4.0%.
Screening CC1CC(C)CN(C(=O)c2ccc(NC(=O)c3ccc(=O)[nH]c3)cc2)C1 (configuration not stated) returned Gal4-VP16 FLuc -2.3%, TDP1 cell noCPT -22.8%, ELG1 DNA repair inconclusive, TDP1 cell CPT 0.0%, ALOX12 inh 15.5% and RORgamma inh -1.3%.
CCOC(=O)COc1ccc2c(c1)c(C(C)=O)c(C)n2-c1ccc(OC)cc1 was read as Gal4-VP16 FLuc -12.5%, TDP1 cell noCPT -23.1%, ELG1 DNA repair 0.0%, TDP1 cell CPT inconclusive, ALOX12 inh 0.0% and RORgamma inh -5.7%.
`CCCN(C)CCCOc1cc2nc(N3CCCN(C)CC3)nc(NC3CCN(C)CC3)c2cc1OC` gave TDP1 cell noCPT 12.6µM* and TDP1 cell CPT 8.91µM*.
For Cc1cc(C)n(-c2ccc([N+](=O)[O-])cc2-c2nn[nH]n2)n1 the results were Gal4-VP16 FLuc 1.6%, TDP1 cell noCPT 8.3%, ELG1 DNA repair 15.7%, TDP1 cell CPT -8.2%, ALOX12 inh inactive and RORgamma inh 0.3%.
Screening Cc1ccc(C(=O)Nc2ccc(C)c(S(=O)(=O)Nc3ccccc3Cl)c2)s1 returned Gal4-VP16 FLuc -29.2%, TDP1 cell noCPT inconclusive, ELG1 DNA repair 20.6µM*, TDP1 cell CPT inconclusive, ALOX12 inh -20.3% and RORgamma inh inconclusive.
Screening OCc1nc2ccccc2n1CCCc1ccccc1 returned TDP1 cell noCPT inconclusive, TDP1 cell CPT 16.4µM* and ALOX12 inh -8.5%.
`Cc1cccc(NC(=O)Cn2c(=O)oc3cc(S(=O)(=O)NC4CCCC4)ccc32)c1` gave TDP1 cell noCPT inconclusive, TDP1 cell CPT inconclusive and ALOX12 inh -4.9%.
